From PubChem BioAssay AID1347056 (Sanford-Burnham Center for Chemical Genomics, 2019) come the findings set out here.

One may read the inhibition as the change of the read-out against control, counted positive when it falls.

Screen size: about 360,000 compounds; about 3,600 (1%) were called active. Many of the other results were omitted from the sample, so actives are more common in it than they were. Unmarked numbers belong to inactive results.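 The calls were made as follows: active = compounds whose plate-normalised and pattern-corrected inhibition of the luciferase reporter signal at the single screening dose is 50% or more; inactive = the rest.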

A short description of the experiment: inhibitors of TROY-driven NF-kB signaling, primary screen, Q293 LMP1-TROYcd cells, NF-kB luciferase, uHTS (AID 1347056). The note with it: Q293 LMP1-TROYcd NF-kB luciferase reporter, 4 h; at 10 µM; stronger effect = higher value. For orientation: A reporter such as luciferase makes a cellular process visible.
As to `CCCCCCCNc1nc(Cl)nc(NCCO)n1`, the inhibition was 4.41%. The figure for `OC1CCCN(c2ncnc3c2nnn3Cc2c(F)cccc2Cl)C1` (stereo not given) is -10.3%; for `O=C(CSc1nc(Nc2ccccc2)nc(N2CCOCC2)n1)Nc1cc(Cl)ccc1O` it is 64.7% (active); for `CC(OC(=O)c1ccccc1NCCO)C(=O)Nc1ccnn1C(C)C` (stereo not given) it is 4.88%.

`CCOc1ccc2c(c1)c(=O)c(S(=O)(=O)c1ccc(C)cc1)cn2CC`: the inhibition was 0.7%. As for `O=C1c2ccccc2C2=Nc3ccccc3SC(c3ccccc3F)C12` (stereo not given), the figure is 63.5% (active); as for `Cc1cccc(-c2nnc(SCC(=O)O)n2Cc2ccccc2)c1`, -6.32%. The figure for `C=CCSc1nc2c(c(=O)[nH]1)C(C(C)C)C(C#N)=C(N)O2` (stereo not given) is 9.46%; for `O=C(COc1ccc(Br)cc1F)NCC1(N2CCCCC2)CCCCC1` it is -6.39%. The figure for `c1ccc(COc2nsnc2N2CCOCC2)cc1` is 11%.

`COc1ccc2c(c1)C=CC1(O2)N(CCO)c2ccccc2C1(C)C` (stereo not given): the inhibition was 74.4% (active).

For the molecule `COc1cccc(C(=O)N2CCC(n3nccc3NC(=O)C3CCOC3)CC2)c1` (stereo not given), the inhibition was -1.36%.

For the molecule `Cc1ccc(C)c(C(=O)COC(=O)Cn2[nH]c(=O)c3ccccc3c2=O)c1`, the inhibition is -0.89%.

For the molecule `CCOc1ccc(NC(=O)CCS(=O)(=O)c2ccc3c(c2)CCCN3C(=O)CC)cc1`, the inhibition was 21.6%. Regarding `O=C(NCCc1ccccn1)c1cc(-c2ccc(Cl)cc2)nc2ccccc12`, the inhibition is 15.8%. As for `COc1cccc(N=c2oc3c(C)ncc(CO)c3cc2C(N)=O)c1`, the inhibition was -39.2%. The figure for `CCCS(=O)(=O)N1CCC(C(=O)NCCc2ccc(OC)c(OC)c2)CC1` is 0.11%; for `CC(NCC(=O)Nc1cc(Cl)cc(Cl)c1)c1ccccc1` (stereo not given) it is 17.5%.

On to `CCCNC(=O)c1ccccc1NC(=O)CSCc1ccc(OC)cc1`, for which the inhibition is -1.25%. The figure for `COc1ccc(/C(C)=N/N2CCOCC2)c(O)c1` is 6.68%; for `Cc1nc2sccn2c(=O)c1S(=O)(=O)NCCc1ccccc1` it is -4.17%. As to `CCOC(=O)c1c(C)[nH]c2c1-c1ccccc1C(=O)C2=O`, the inhibition was 63.1% (active). As for `O=C(Nc1cccnc1)c1ccc(Cl)cc1[N+](=O)[O-]`, the figure is -20.1%; as for `Cc1ccnc(NC(=O)C(C)N2C(=O)c3ccccc3C2=O)c1` (stereo not given), -1.82%; as for `O=S(=O)(Cc1cc(Sc2ccccc2)nc(-c2ccccc2)n1)c1ccccc1`, -3.96%. The figure for `COC(=O)c1sc(C(F)(F)F)c(-c2ccccc2)c1S(=O)(=O)N(C)C` is -5.2%; for `COC(=O)c1sccc1NS(=O)(=O)c1ccc(F)cc1F` it is 10.6%. `COc1ccc(CNc2nnnn2C)cc1`: the inhibition is -13.4%.

In the case of `c1ccc2c(C[n+]3csc4ccccc43)cccc2c1`, the inhibition was 13.4%.

Regarding `Cc1cccc(CN2CCC(CNC(=O)Nc3ccc(F)c(Cl)c3)CC2)c1`, the inhibition is 12.4%.

Regarding `O=C(NCC(=O)N1CCN(c2ccccc2O)CC1)c1ccc2ccccc2c1`, the inhibition was 71.8% (active). The figure for `CC(Nc1nc(N2CCCC2)nc2ccccc12)c1ccccc1` (stereo not given) is 5.36%. The figure for `CC(NC(=O)COC(=O)c1ccc2ccccc2n1)c1ccccc1` (stereo not given) is -0.28%; for `O=C(NCCCN1CCN(Cc2ccccc2)CC1)C1CCN(S(=O)(=O)N2CCCC2)CC1` it is -13%; for `CC(C)COC(=O)C1C2C=CC3(CN(C(C)c4ccc(Br)cc4)C(=O)C13)O2` (stereo not given) it is -13.1%. As for `Cc1ccc(C2=NN(C(=O)CSc3nc(N)cc(N)n3)C(c3ccco3)C2)cc1` (stereo not given), the figure is -20.4%; as for `CCOc1ccc(/C(O)=C2\C(=O)C(=O)N(c3ccc(OC)cc3)C2c2ccccc2[N+](=O)[O-])cc1` (stereo not given), 54.8% (active).

Turning to `CC(=O)c1cc(NC(=O)c2ccccc2)c(=O)oc1/C=C/N(C)C`, the inhibition is 7.35%.

Consider `CCOc1ccc(CCNC(=O)CCc2nnc3ccc(N4CCCC4)nn23)cc1OCC`, for which the inhibition is 3.54%.

Regarding `C=CCn1c(COc2ccccc2F)nnc1SCC(=O)N1CC(=O)Nc2ccccc21`, the inhibition is -21.6%.

As to `Cc1ccc(OCC(=O)c2cc(C)n(Cc3ccco3)c2C)c([N+](=O)[O-])n1`, the inhibition is -2.73%. The figure for `CC(=O)Nc1cccc(C(=O)OCC(=O)c2ccc3c(c2)OCO3)c1` is 64.7% (active); for `COc1ccc(S(=O)(=O)N2C[C@H]3CON(C)[C@H]3C[C@H]2c2cccc(Br)c2)cc1` it is 0.2%. Consider `Cc1ccc2c(c1)N(CC(=O)N(Cc1ccccn1)Cc1ccco1)C(=O)C(C(C)C)O2` (stereo not given), for which the inhibition was 4.87%. As for `CCCC(C(=O)NC1CCCC1)N(C(=O)Cn1nnc(-c2ccc(C)o2)n1)c1cccc(O)c1` (stereo not given), the figure is -5.35%; as for `Cc1cc(CNC(=O)C2CCC(=O)N(CCc3ccc(Cl)cc3)C2)no1` (stereo not given), -13%; as for `COc1ccccc1C(=O)c1ccccc1C(=O)c1ccccc1`, 9.22%.

In the case of `CCN(CCCNC(=O)c1ccc2c(c1)NC(=O)CN2C)c1cccc(C)c1`, the inhibition is 71.7% (active).

Take `O=c1c2c(nc3cc(-c4cccc(Cl)c4)[nH]n13)CCCC2`: the inhibition is 59.5% (active). The figure for `CC(Nc1nc(C(F)(F)F)nc2ccccc12)c1cccs1` (stereo not given) is 60.8% (active); for `CC(=O)c1cc2c(cc1NC(=O)Cn1nc(-c3ccc(F)cc3)ccc1=O)OCO2` it is -13.6%; for `COc1ccc(C(CNC(=O)c2ccc(OCc3cscn3)cc2)N2CCCC2)cc1` (stereo not given) it is 0.55%. Turning to `CC(C)(Oc1ccc(C2CC2(Cl)Cl)cc1)C(=O)O` (stereo not given), the inhibition was -11.2%.

With `O=C1CSC(=O)N1CCOCCN1C(=O)CSC1=O`, the inhibition is -11.1%. Turning to `CN(C(=O)COc1ncnc2c1cnn2-c1ccccc1)C1CCCCC1`, the inhibition is 11.5%. The figure for `Cc1ccccc1NC(=O)C1CCCN(C(=O)NCc2ccccc2)C1` (stereo not given) is -8.74%; for `CC(C)n1cnc2c(Nc3cccc(Cl)c3)nc(N(CCO)CCCO)nc21` it is 50.8% (active). The figure for `COc1cccc(-c2cc(NC(C)=O)c3ncc(-c4cccc(C(C)=O)c4)n3c2)c1` is 12.8%; for `Cn1c(=O)c2cc(S(=O)(=O)NCCC(=O)Nc3ccc(F)cc3F)ccc2n(C)c1=O` it is -2.05%; for `CCN1CCN(C(=O)C2(NC(=O)Nc3cccc(F)c3)CCCCC2)CC1` it is 7.69%. The figure for `CC(=O)N1CCN(c2ccccc2NC(=S)NC(=O)c2cc3ccccc3o2)CC1` is 5.79%; for `Cc1ccc2nc(-c3ccc(NC(=O)c4cccnc4)cc3)oc2c1` it is 50.8% (active); for `COc1ccc(Br)cc1CN1CCN(C(=O)c2cccc(OC)c2OC)CC1` it is -1.16%.

On to `COc1ccc(-n2ncc3c(SCC(=O)NNC(C)=O)ncnc32)cc1`, for which the inhibition is -14.8%. The figure for `COC(=O)c1cc2c(ccn2C)n1C` is 0.05%. As for `Cc1ccc(NC(=O)C2CC(=O)N(c3ccc4c(c3)OCCO4)C2)cc1S(=O)(=O)N1CCCCCC1` (stereo not given), the inhibition is 29.1%. For `CC(C)(C)C(=O)Nc1ccc(C(=O)N/N=C/c2ccccc2OC(=O)c2ccc(Cl)cc2Cl)cc1`, the inhibition is -17%.

Take `CN(C)C(=O)c1ccc2c(c1)C1C3CCC(C3)C1C(c1ccccc1)N2` (stereo not given): the inhibition is -1.11%. The figure for `COc1ccccc1OCCNc1cc(N2CCOCC2)ccc1[N+](=O)[O-]` is -25%; for `N#CC(Cc1cc2ccccc2n1S(=O)(=O)c1ccccc1)OCc1ccccc1` (stereo not given) it is -2.35%. Turning to `CN1OC[C@@H]2CN(S(=O)(=O)c3cccc4ccccc34)[C@H](c3ccc(N4CCCCC4)cc3)C[C@@H]21`, the inhibition was 14.6%. As for `O=c1oc2ccccc2cc1-c1cn(-c2ccccc2)c(=S)[nH]1`, the figure is 90.1% (active). The figure for `O=C(C1CCN(c2nnc(-n3cccc3)s2)CC1)N1CCc2ccccc2C1` is 22.4%; for `O=C(COC(=O)c1ccc(Cl)nc1)NCc1ccc2c(c1)OCO2` it is -7.63%; for `Cc1ccccc1NC(=O)C1CCN(C(=O)NC2CCCCC2)CC1` it is -10.7%. In the case of `COc1ccc(Br)cc1/C=N/Nc1ccc(S(=O)(=O)Nc2ccccc2C(=O)O)cc1[N+](=O)[O-]`, the inhibition was 58% (active).

On to `COc1ccc(-c2nc(-c3ccccc3)no2)c(OC)c1`, for which the inhibition is 72.5% (active).

Consider `Cc1ccc(C2=NN(C(=O)COc3ncnc4ccccc34)C(c3ccco3)C2)cc1` (stereo not given), for which the inhibition is 3.07%.

`Nc1nc(SCC(=O)Nc2cc(C(F)(F)F)ccc2Cl)[nH]c(=O)c1NC(=O)c1ccco1`: the inhibition is -8.07%. As for `CC(C)C(C)(C#N)NC(=O)CSc1nncn1-c1ccccc1` (stereo not given), the figure is -7.95%; as for `O=C(c1ccc2c(c1)C(=O)N(Cc1ccncc1)C2=O)N1CCN(S(=O)(=O)c2ccc(OC(F)(F)F)cc2)CC1`, 0.85%. For the molecule `Cc1ccc(N/C=C/C(=O)c2ccccc2)cc1C`, the inhibition is 56.6% (active). As for `Cc1cccc(-c2nc3ccc(C(=O)NCCN4CCN(C)CC4)cc3nc2-c2cccc(C)c2)c1`, the figure is -28%; as for `Cc1ccccc1NC(=O)C(C)c1ccc(-c2ccccc2)c(F)c1` (stereo not given), -1.18%.

With `Cc1cccc(NC(=O)c2nc(S(=O)(=O)Cc3ccccc3)ncc2Cl)c1`, the inhibition was 77.9% (active). The figure for `C/C(=N\N(C)C)c1ccc(OCCOc2ccc([N+](=O)[O-])cc2)cc1` is -19.4%; for `CCOC(=O)N1CCN(C(=O)c2ccc3c(=O)n(CCc4ccc(OC)c(OC)c4)c(=O)[nH]c3c2)CC1` it is 1.87%; for `CC1=NN(C(=O)CCCc2ccccc2)C(O)(C(F)(F)F)C1` (stereo not given) it is 6.41%. As for `CN(C)C(=O)c1cccc(-c2cnc3sc(NCc4ccc5c(c4)OCO5)nn23)c1`, the figure is 51.8% (active). On to `O=C(NCCC1CCCCN1S(=O)(=O)c1cccs1)C(=O)Nc1ccc(F)cc1F` (stereo not given), for which the inhibition was 1.77%. The figure for `Cc1ccc(NC(=O)Cc2nnc(SCC(=O)Nc3nncs3)n2C)cc1` is -1.88%; for `O=C(Nc1cc(Cl)ccc1N1CCOCC1)c1ccc(N2CCCC2=O)cc1` it is 70.3% (active); for `O=C(Nc1nnc(C2CC2)s1)C1=NN(C2CCS(=O)(=O)C2)C(=O)CC1` (stereo not given) it is -9.87%. As for `O=C(COC(=O)Cn1[nH]c(=O)c2ccccc2c1=O)Nc1c(Cl)cccc1C(F)(F)F`, the figure is -7.36%; as for `O=C(CN1C(=O)/C(=C/c2ccccc2F)Sc2ccccc21)NCc1cccnc1`, 44.7%.
